# Assay outcomes deposited in PubChem by several laboratories.
# NALP1 inh = NALP1 inhibition; S. cerevisiae NALP1/ASC/caspase-1 growth, X-gal OD620, 72 h; inhibition, % at 10 µM; hit rate 0.61% among 280,000; AID 2071; in the data active means inhibition mostly above about 24%, no sharp cut-off; inactive means mostly below about 32%
# APOBEC3G inh = blocks human APOBEC3G single-stranded DNA deamination | Q9HC16 | recombinant A3G, ssDNA deamination FAM/TAMRA fluorescence | inhibition, % at 20 µM | hit rate 0.28% among 330,000;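 active means inhibition of at least 40% at 20 µM, with no more than 30% in the related APOBEC3A deaminase screen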;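 further: plate controls were DMSO wells with A3G for no effect and wells lacking A3G enzyme for full effect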
# PolyA inh = blocks polyadenylation in yeast reporter cells | S. cerevisiae SKY197-pL101 polyadenylation reporter, beta-gal luminescence; efflux-impaired pdr1/pdr3 knockout yeast; score 100 = 6 SD above DMSO | activity score, % at 12 µM | hit rate 0.02% among 300,000;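 active means lowest replicate activity score at least 50, where 100 means six control SD above control mean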;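 further: yeast exposed to compound for 9 h at 30 °C; higher score means more reporter readthrough which indicates perturbed polyadenylation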
# A3A deaminase = inhibitors of human APOBEC3A DNA deaminase | AID 493011 | P31941 | recombinant A3A, FAM/TAMRA ssDNA deamination fluorescence | hit rate 0.41% among 330,000 | inhibition, % at 20 µM;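 active means at least 40% inhibition at 20 µM here, with at most 30% in a related deaminase screen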;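 further: plate controls were A3A with DMSO for no effect and wells lacking A3A enzyme for full effect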
# Target sequence (P31941 whole entry, looked up): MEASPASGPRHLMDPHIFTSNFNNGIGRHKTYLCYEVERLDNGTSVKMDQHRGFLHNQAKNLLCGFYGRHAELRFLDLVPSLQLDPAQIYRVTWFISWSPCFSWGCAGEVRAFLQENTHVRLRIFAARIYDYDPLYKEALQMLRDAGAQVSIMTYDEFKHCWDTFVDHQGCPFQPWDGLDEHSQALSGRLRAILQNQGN
# APOBEC3G confirm = APOBEC3G (human) deaminase inhibition, confirmed | shares compounds with APOBEC3G inh | inhibition, % at 20 µM | recombinant A3G ssDNA deaminase, UDG/FAM-TAMRA fluorescence | AID 493152 | hit rate 72% among 890;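 active means inhibition reaching a set limit in any replicate at 20 µM, the limit being 80% of the first screen's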
# UDG ctr A3G = E. coli UDG inhibition in APOBEC3G counter-screen; shares compounds with APOBEC3G inh; UDG counterscreen, FAM/TAMRA oligo fluorescence; inhibition, % at 20 µM; AID 504715; 710 tested, under 10 active;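 active means compounds giving 40% or more inhibition at 20 µM in any one of the three replicates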;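 further: plate controls were DMSO wells with UDG and oligo for no effect and DMSO wells lacking both for full effect; inhibitors lower the FAM signal released by uracil excision and alkaline cleavage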
# Target sequence (P12295 whole entry, looked up): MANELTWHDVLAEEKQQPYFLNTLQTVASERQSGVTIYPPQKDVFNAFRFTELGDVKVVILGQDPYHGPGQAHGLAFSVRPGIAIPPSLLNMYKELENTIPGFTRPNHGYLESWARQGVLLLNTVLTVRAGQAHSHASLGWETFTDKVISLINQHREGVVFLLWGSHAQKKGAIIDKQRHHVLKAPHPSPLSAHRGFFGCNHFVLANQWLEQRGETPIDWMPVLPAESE
# Starred values were filed as active, the others as inactive; ? = inconclusive; · = no result shown; ! = a repeat was not active. A selection: hits, their analogues and other compounds. The true share with any hit is near 1.2%.
SMILES,NALP1 inh,APOBEC3G inh,PolyA inh,A3A deaminase,APOBEC3G confirm,UDG ctr A3G
C=CCCC(=O)Nc1ccc(Br)cn1,12,55*,-12,0,13,·
O=C(OCN1C(=O)c2ccccc2C1=O)c1cccnc1SC(F)F,23,-2,-6,1,·,·
O=c1[nH]c(-c2ccncc2)nc2ccccc12,8,58*,3,9,56*,-2
Cc1cc(C)c2c(=O)n(CC(=O)N3CCC(N4CCCCC4)CC3)sc2n1,3,49*,8,-7,82*,0
CC1(C)[C@@H](O)CC[C@]2(C)C3C(O)C=C4[C@H]5C[C@@](C)(C(=O)O)CC[C@]5(C)CC[C@]4(C)[C@]3(C)CC[C@@H]12 (stereo not given in full),·,2,7,2,·,·
C=CCNC(=S)NNC(=O)c1csc(C)c1C,-6,-2,10,-3,·,·
CCOc1ccc(Cl)cc1S(=O)(=O)N1CCN(c2ccc(C)c(C)c2)CC1,6,-1,-11,2,·,·
COc1ccc(/C=N/n2c(-c3n[nH]c4c3CCC4)n[nH]c2=S)cc1,-10,40*,12,-8,74*,-2
Cc1cc(Cl)c(S(=O)(=O)N2CCN(c3ccc(F)cc3)CC2)cc1OCC(=O)NC1CCCCC1,14,-3,-13,1,·,·
Cc1ccccc1C(=O)NCC(=O)NNC(=S)NC(=O)c1ccccc1,-9,43*,14,-1,16,-23
CCC(C)(C)NC(=O)Cc1ccc(OC)c(OC)c1,9,-8,-9,-4,·,·
COc1cccc(/C=N/n2c(-c3n[nH]c4c3CCC4)n[nH]c2=S)c1OC,-8,62*,8,1,70*,-3
N#Cc1c(-c2cccnc2)c2c([nH]c1=S)CCCC2,-4,50*,3,-1,86*,-2
COc1ccc(C(=S)N2CCN(c3ccccc3Cl)CC2)cc1OC,-12,37,-3,-3,·,·
C=CCn1c(CSc2nc3ccccc3s2)n[nH]c1=S,-6,45*,3,-3,75*,-2
CCc1cccc(C)c1NC(=S)NCc1ccc2c(c1)cc(C)n2C,15,40*,-12,-3,-1,2
Cc1ccc(N/N=C2\CCS(=O)(=O)c3sccc32)cc1,-27,45*,-4,-6,-6,-4
CC1(CCc2ccccc2)NC(=S)N(c2ccc(Cl)cc2)N1 (stereo not given),19,57*,?,1,12,·
CC(=O)C1=C(S(=O)(=O)c2ccc(C)cc2)CS(=O)(=O)C1,10,61*,-8,2,78*,-4
CCOCCCn1c(=O)c2ccccc2n2c(=S)[nH]nc12,-4,42*,-12,-2,62*,1
COc1ccccc1NS(=O)(=O)c1cc(NC(=O)C2CCC2)ccc1N1CCCCC1,-22,49*,-12,-1,77*,-2
CCCOC(=O)c1c(NC(=O)C2CCCO2)sc(C(=O)OC)c1C (stereo not given),15,41*,8,-2,48*,-1
NC(=O)c1cc(-c2ccccc2)nc(N2CCOCC2)n1,29,-6,-4,-2,·,·
N#C/C(=C\c1c(N2CCC(C(N)=O)CC2)nc2ccccn2c1=O)C(=O)NC1CCCCC1,6,-2,-17,0,·,·
O=C(Nc1ccccc1-c1nnc(SCc2ccc(Cl)cc2)o1)c1ccccc1,21,-5,11,-1,·,·
SMILES,NALP1 inh,APOBEC3G inh,PolyA inh,A3A deaminase,APOBEC3G confirm,UDG ctr A3G
COc1ccc(N2C(=O)CS(=O)C(c3ccccc3)C2=O)cc1 (stereo not given),-1,54*,-6,-4,90*,-4
COc1ccc(-c2cn(CCO)nc2-c2ccc(OC)cc2)cc1,22,-7,17,4,·,·
O=C(CSCc1ccccc1)Nc1ccc(S(=O)(=O)Nc2ncccn2)cc1,11,-14,8,-4,·,·
N#Cc1c(SCC(=O)Nc2nc3ccccc3s2)sc2c(O)cc(=O)[nH]c12,·,64,·,78,·,·
COc1cccc2c(C)nc(Nc3nc(CSc4nnc(C)s4)cc(=O)[nH]3)nc12,13,41*,7,25,5,·
COc1cc(SC)ccc1C(=O)Nc1cccc(S(=O)(=O)NC2=NCCC2)c1,·,-4,·,23,·,·
COC(=O)/C=c1/sc2nc3ccccc3n2c1=O,1,73*,16,1,75*,-3
O=c1[nH]c(SCc2n[nH]c(=S)n2-c2ccccc2)nc2ccccc12,-8,60*,-7,-3,86*,-4
